Measurements taken from PubChem BioAssay (NCATS).
Inconclusive results are not listed. Activity calls are given as the source filed them. The call rests on the fitted dose curve; in most records, active means well fitted curve in the direction sought with a large enough effect; inconclusive means small, poorly fitted or top-dose-only effect, or another doubt; inactive means no such curve, though single readings can be large; an effect the other way counts as inactive or inconclusive.

Columns and labels:
[1] = qHTS of Trypanosoma Brucei Inhibitors: LOPAC Validation (AID 624147)
Method in brief: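 T. brucei PYK with substrate was exposed to pin-transferred compounds across a concentration series, then started with 130 uM ADP (final). After 45 min at room temperature, Kinase-Glo Plus luminescence was read, normalized and curve-fitted.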

[2] = molecular target: Glucagon-like peptide 1 receptor (Homo sapiens) (UniProt P43220); assay: qHTS of GLP-1 Receptor Agonists: LOPAC Validation (AID 624148);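 further: higher luminescence signal means agonism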
Method in brief: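 HEK293 cells stably co-expressing GLP-1R and a cAMP-responsive luciferase reporter, plated 12 hours before compound, then incubated 4-6 hr at 37 deg C. Luminescence read 12 min after detection reagent.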

[3] = qHTS of Nrf2 Activators: LOPAC Validation (AID 624149)
Method in brief: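 ARE reporter activation measured in AREc32 firefly luciferase cells after 24 hr compound exposure; Steady-Glo luminescence.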

[4] = HTS Assay for Allosteric Antagonists of the Human D2 Dopamine Receptor: Hit Validation in HTRF (AID 624455);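 further: stable D1 dopamine receptor cell line scored for blocking the D1 response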
Method in brief: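 Signal from an HTRF read-out in D1-expressing stable cells gave hit activity as inhibition of the D1 response.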

Measured: Potency

Chain of Glucagon-like peptide 1 receptor (Homo sapiens) (P43220 whole entry, looked up): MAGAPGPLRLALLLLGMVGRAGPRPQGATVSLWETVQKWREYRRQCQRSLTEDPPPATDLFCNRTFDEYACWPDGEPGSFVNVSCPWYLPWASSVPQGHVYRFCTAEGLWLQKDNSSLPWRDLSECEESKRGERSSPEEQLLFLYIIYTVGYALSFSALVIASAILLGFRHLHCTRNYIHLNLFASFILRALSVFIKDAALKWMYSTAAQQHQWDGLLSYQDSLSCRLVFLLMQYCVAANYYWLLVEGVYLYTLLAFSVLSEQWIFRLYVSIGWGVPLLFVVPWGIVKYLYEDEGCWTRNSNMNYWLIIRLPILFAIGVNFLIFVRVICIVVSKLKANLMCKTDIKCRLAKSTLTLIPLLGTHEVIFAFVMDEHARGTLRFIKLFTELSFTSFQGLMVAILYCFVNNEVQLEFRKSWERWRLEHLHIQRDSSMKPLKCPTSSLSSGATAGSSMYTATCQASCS

CN1CCN(C2=Nc3cc(Cl)ccc3Nc3ccccc32)CC1
inactive: [1] | [2]

COC(=O)Nc1nc2ccc(C(=O)c3cccs3)cc2[nH]1
inactive: [1] | [2] | [3] | [4]

CCC1(c2ccccc2)C(=O)NCNC1=O
inactive: [1] | [2] | [3]

OCCN1CCN(CCCN2c3ccccc3Sc3ccc(C(F)(F)F)cc32)CC1
inactive: [1] | [2] | [3]

CCCNCC(O)COc1ccccc1C(=O)CCc1ccccc1 (stereo unspecified)
inactive: [1] | [2] | [3] | [4]

Cn1cnc2c1c(=O)[nH]c(=O)n2C
inactive: [1] | [2] | [3] | [4]

CC(C)(Oc1ccc(C2CC2(Cl)Cl)cc1)C(=O)O (stereo unspecified)
inactive: [1] | [2] | [3]

CC(C)Cc1ccc(C(C)C(=O)O)cc1 (stereo unspecified)
inactive: [1] | [2] | [3] | [4]

CC12CC3CC(C)(C1)CC(N)(C3)C2
inactive: [1] | [2] | [3]

CCOC(=O)Nc1ccc(NCc2ccc(F)cc2)nc1N
inactive: [1] | [2] | [3]

O=C(Nc1ccc([N+](=O)[O-])cc1Cl)c1cc(Cl)ccc1O
inactive: [1] | [2] | [3] | [4]

NCCCCCC(=O)O
inactive: [1] | [2] | [3] | [4]

CN(C)CCOC(c1ccccc1)c1ccccc1
inactive: [1] | [2] | [3]

Cc1cnc(C(=O)NCCc2ccc(S(=O)(=O)NC(=O)NC3CCCCC3)cc2)cn1
inactive: [1] | [2] | [3] | [4]

O=c1c(-c2ccc(O)cc2)coc2cc(O)cc(O)c12
inactive: [1] | [2] | [3]

O=C1c2c(O)ccc(O)c2C(=O)c2c(NCCNCCO)ccc(NCCNCCO)c21
inactive: [1] | [2] | [3]

CNCCCC12CCC(c3ccccc31)c1ccccc12
inactive: [1] | [2] | [3] | [4]

Cn1c(=O)c2[nH]cnc2n(C)c1=O
inactive: [1] | [2] | [3]

NC(=O)OCC(COC(N)=O)c1ccccc1
inactive: [1] | [2] | [3] | [4]

CN(C)C(=O)C(CCN1CCC(O)(c2ccc(Cl)cc2)CC1)(c1ccccc1)c1ccccc1
inactive: [1]

NC(=O)NO
inactive: [1] | [2] | [3] | [4]

COc1ccc2[nH]cc(CCNC(C)=O)c2c1
inactive: [1] | [2] | [3]

NC(CO)C(=O)NNCc1ccc(O)c(O)c1O (stereo unspecified)
inactive: [1] | [2] | [3] | [4]

CCN1CCCC1CNC(=O)c1cc(S(=O)(=O)CC)c(N)cc1OC (stereo unspecified)
inactive: [1] | [2] | [3] | [4]

Nc1nnc(-c2cccc(Cl)c2Cl)c(N)n1
inactive: [1] | [2] | [3] | [4]

CC1COc2c(N3CCN(C)CC3)c(F)cc3c(=O)c(C(=O)O)cn1c23 (stereo unspecified)
inactive: [1] | [2] | [3]

CCc1cccc2c3c([nH]c12)C(CC)(CC(=O)O)OCC3 (stereo unspecified)
inactive: [1] | [2] | [3]

CN1CCC(=C2c3ccccc3CC(=O)c3sccc32)CC1
inactive: [1] | [2] | [3]

CCOC(=O)C(C)(C)Oc1ccc(Cl)cc1
inactive: [1] | [2] | [3]

COc1cc2nc(N(C)CCCNC(=O)C3CCCO3)nc(N)c2cc1OC (stereo unspecified)
inactive: [1] | [2] | [3]

O=C(CCCN1CCC(O)(c2ccc(Cl)cc2)CC1)c1ccc(F)cc1
inactive: [1]

Cc1cc(C(C)(C)C)cc(C)c1CC1=NCCN1
inactive: [1] | [2] | [3]

COc1ccccc1OCC(O)CN1CCN(CC(=O)Nc2c(C)cccc2C)CC1 (stereo unspecified)
inactive: [1] | [2] | [3] | [4]

CCC1(C)CC(=O)NC1=O (stereo unspecified)
inactive: [1] | [2] | [3] | [4]

CN(C)c1nc(N(C)C)nc(N(C)C)n1
inactive: [1] | [3]

COc1cc2nc(N3CCN(C(=O)c4ccco4)CC3)nc(N)c2cc1OC
inactive: [1] | [2] | [3] | [4]

CN1C2CCC1CC(OC(=O)C(CO)c1ccccc1)C2 (stereo unspecified)
inactive: [1] | [3]

CCOC(=O)c1ncn2c1CN(C)C(=O)c1cc(F)ccc1-2
inactive: [1] | [3]

Cc1ccccc1N1C(=O)c2cc(S(N)(=O)=O)c(Cl)cc2NC1C (stereo unspecified)
inactive: [1] | [3]

Nc1nc2c(ncn2COC(CO)CO)c(=O)[nH]1
inactive: [1] | [2] | [3] | [4]

COc1ccccc1OCCNCC(O)COc1cccc2[nH]c3ccccc3c12 (stereo unspecified)
inactive: [1] | [2] | [3] | [4]

C[C@H]1c2cccc(O)c2C(O)=C2C(=O)[C@]3(O)C(O)=C(C(N)=O)C(=O)[C@@H](N(C)C)[C@@H]3[C@@H](O)[C@@H]21
inactive: [1] | [2] | [3] | [4]
